MCF10A rerep: DNA re-replication induction in MCF 10a cells; MCF 10A DNA re-replication, Hoechst nuclear intensity, 48 h; Potency, µM (doses to about 46.1 µM), without a hit: top-dose activity, positive = re-replication, actives largely listed as activators; 350,000 compounds, 2.9% hits; AID 624296; note: potency is the fitted concentration of half-maximal effect; % of control where 0% means no effect; nearly all actives have a fitted effect of over 50% in size
DT40 TDP1 no CPT: qHTS for Inhibitors of human tyrosyl-DNA phosphodiesterase 1 (TDP1): qHTS in cells in absence of CPT | DT40 Tdp1-/- hTDP1 cells, no CPT, ATP luminescence, 48 h | Potency, µM (top dose mostly 46.2 µM), for the others: top-dose activity change, negative = growth inhibition, most hits filed as inhibitors | 420,000 compounds, 15% hits | AID 686978, 2013; note: potency is the fitted concentration of half-maximal effect; % is set by controls: 0 for no effect and ±100 for the full control effect; nearly all actives have a fitted effect of over 55% in size
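Stably hTDP1-transfected Tdp1-null chicken DT40 cells were treated with library compounds minus camptothecin and grown for at least 48 hr at 37 °C, after which cellular ATP was quantified by luminescence.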
DT40 TDP1 CPT: growth inhibition of DT40 Tdp1-/-;hTDP1 cells with camptothecin (screen for TDP1 inhibitors); chicken DT40 Tdp1-/-;hTDP1 cells + 20 nM CPT, ATP luminescence, 48 h; Potency, µM (doses to about 46.2 µM), without a hit: at the highest dose activity change, negative = growth inhibition, most hits filed as inhibitors; 420,000 compounds, 12% hits; AID 686979; note: potency is the fitted concentration of half-maximal effect; % is set by controls: 0 for no effect and ±100 for the full control effect; nearly all actives have a fitted effect of over 55% in size
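Chicken DT40 Tdp1-/- cells complemented with human TDP1, 400 cells/well, exposed to compounds plus 20 nM camptothecin for at least 48 h at 37 C; viability read as ATP content by CellTiter-Glo luminescence.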
Chronic BCR inh: inhibitors of chronic active B-cell receptor signaling. ABC-DLBCL IkBa-CBG/CBR reporter, luminescence ratio, 4 h. Potency, µM (top dose mostly 46.1 µM), without a hit: top-dose activity change, negative = inhibition, most hits filed as inhibitors. 340,000 compounds, 0.05% hits; active = well fitted inhibition curve with a large enough effect in the signal ratio, with a control signal flat, not every such curve was filed as active; inconclusive = small, poorly fitted or top-dose-only effect, or effect the other way, or a change in a side signal; the % refers to the signal ratio;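 note: potency is the fitted concentration of half-maximal effect; plate controls were basal doxycycline-induced cells for no effect and cells given 10 µM MG132 for full effect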
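Doxycycline induced both beetle luciferases in TMD8 lymphoma cells; IKK-driven degradation limits the IkappaBalpha-fused green signal, while red luminescence normalises for cell number and nonspecific effects. Compounds tested up to 46 uM, 4 hrs.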
SW480 rereplic: inducers of DNA re-replication in SW480 colon cancer cells | Potency, µM (titrated, usually from 46.1 µM), inactives show at the highest dose re-replication activation, most hits filed as activators | SW480 DNA re-replication, Hoechst DNA content imaging, 48 h | 340,000 compounds, 1.8% hits; note: potency is the fitted concentration of half-maximal effect; % of control where 0% means no effect; nearly all actives have a fitted effect of over 55% in size
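DNA re-replication was detected as more nuclei of elevated Hoechst intensity after 48 hr exposure to compound (23 nL pinned per well of 250 cells).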
IL1B secr inh: inhibitors of inflammasome signaling (IL-1 beta secretion). THP-1 LPS/ATP IL-1B secretion, AlphaLISA, 16 h; hits give low values. activity change, % at 57.5 µM. 360,000 compounds, 4.7% hits. AID 743279; in the data active = activity change below about -50%; inconclusive = mostly about -30% to -49%; note: % is set by controls: 0 for no effect and ±100 for the full control effect
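Secreted IL-1B measured by AlphaLISA bead assay after 16 h compound exposure of THP-1 cells; compounds (final up to 57.5 uM) added 1 h before LPS (250 ng/mL) and ATP (1.25 mM) stimulation; lower signal means less secretion.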
The depositor's hits bear a star; [ ] = dose if it differs, or a comment. Hits are enriched below; roughly 19% of the tested compounds scored in any of these assays. Unless noted, calls come from the whole dose curve; as a rule, active = well fitted curve in the direction sought with a large enough effect; inconclusive = small, poorly fitted or top-dose-only effect, or another doubt; inactive = no such curve, though single readings can be large; an effect the other way counts as inactive or inconclusive.

Results for O=c1[nH]nc(Cc2ccc(-c3ccc(Cl)cc3)o2)c2ccccc12 ?
MCF10A rerep: 8.2µM*; DT40 TDP1 no CPT: inconclusive; DT40 TDP1 CPT: inconclusive; Chronic BCR inh: 14%; SW480 rereplic: inconclusive; IL1B secr inh: 33

What do the screens show for `CCOC(=O)C1=C[C@@H](C)N(S(=O)(=O)c2ccc(C)cc2)[C@H]1c1ccccc1`?
DT40 TDP1 no CPT: inconclusive; DT40 TDP1 CPT: inconclusive; IL1B secr inh: 1

How did O=[N+]([O-])c1ccc(NNC(=S)Nc2ccc(F)cc2)cc1 do in these assays?
MCF10A rerep: -1%; DT40 TDP1 no CPT: 3.3µM*; DT40 TDP1 CPT: 4.6µM*; Chronic BCR inh: 8%; SW480 rereplic: -2%; IL1B secr inh: -59*

Results for COc1cc(-c2nnc3n(CCc4ccccc4)c(=O)c4ccccc4n23)cc(OC)c1OC ?
MCF10A rerep: inconclusive; DT40 TDP1 no CPT: 16µM*; DT40 TDP1 CPT: inconclusive; Chronic BCR inh: 5%; SW480 rereplic: 5%; IL1B secr inh: 15

How did COCCNC(=S)NC1CC2CCCC(C1)N2Cc1cccs1 (stereo unspecified) do in these assays?
MCF10A rerep: 3%; DT40 TDP1 no CPT: -12%; DT40 TDP1 CPT: -1%; Chronic BCR inh: 0%; SW480 rereplic: 7%; IL1B secr inh: 12

What do the screens show for `CCC1(C2CCN(C(=O)c3csc(C(C)=O)c3)CC2)NC(=O)N(CCc2scnc2C)C1=O` (stereo unspecified)?
DT40 TDP1 no CPT: -14%; DT40 TDP1 CPT: 12%[9.04 µM]

What do the screens show for `CCN(c1ccccc1)S(=O)(=O)c1ccc(C(=O)Nc2cc(C)ccn2)cc1`?
MCF10A rerep: 1%; DT40 TDP1 no CPT: 18µM*; DT40 TDP1 CPT: 16µM*; Chronic BCR inh: 1%; SW480 rereplic: -3%; IL1B secr inh: -10

How did Cc1ccc(C)c(Cn2nnc3c(=O)[nH]c(C4CCCN(C(=O)C5CCC5)C4)nc32)c1 (stereo unspecified) do in these assays?
MCF10A rerep: 20%; DT40 TDP1 no CPT: -12%; DT40 TDP1 CPT: -4%; Chronic BCR inh: 3%; SW480 rereplic: 11%; IL1B secr inh: 16

Results for COCC(=O)N1CCc2cc(OC)c(OC)cc2C1COc1ccc2c(C)cc(=O)oc2c1 (stereo unspecified) ?
DT40 TDP1 no CPT: inconclusive; DT40 TDP1 CPT: -27%

Results for CCOC(=O)C1=C[C@@H](C2CCCCC2)N(S(=O)(=O)c2ccc([N+](=O)[O-])cc2)[C@H]1c1ccccc1 ?
DT40 TDP1 no CPT: inconclusive; DT40 TDP1 CPT: 21µM*; IL1B secr inh: -19

Results for Cc1ccc(C)c(CN2CCC(CNC(=O)Nc3ccc(C)c(C)c3)CC2)c1 ?
MCF10A rerep: inconclusive; DT40 TDP1 no CPT: 15µM*; DT40 TDP1 CPT: inconclusive; Chronic BCR inh: 5%; SW480 rereplic: inconclusive; IL1B secr inh: -64*

How did Cc1ccc2oc(-c3cccc(NC(=O)Cc4ccc(Cl)cc4)c3)nc2c1 do in these assays?
DT40 TDP1 no CPT: -6%; DT40 TDP1 CPT: -2%

Results for Nc1c(C(=O)NCC2CCCO2)sc2nc3c(c(-c4ccco4)c12)CC/C3=C\c1ccco1 (stereo unspecified) ?
MCF10A rerep: 15%; DT40 TDP1 no CPT: 26µM*; DT40 TDP1 CPT: inconclusive; Chronic BCR inh: inconclusive; SW480 rereplic: 14%; IL1B secr inh: -4

What do the screens show for `Cc1cc(C=C2C(=O)c3ccccc3C2=O)c(C)n1-c1ccc(C(=O)O)cc1`?
MCF10A rerep: 14%; DT40 TDP1 no CPT: -17%; DT40 TDP1 CPT: -13%; Chronic BCR inh: -5%; SW480 rereplic: 0%; IL1B secr inh: -56*

Results for CC(=O)Nc1ccc(NC(=O)COC(=O)c2ccccc2OCc2cccc(Br)c2)cc1 ?
DT40 TDP1 no CPT: -19%; DT40 TDP1 CPT: -26%

Results for N#CCCCc1cc2ccccc2cn1 ?
MCF10A rerep: 2%; DT40 TDP1 no CPT: -13%; DT40 TDP1 CPT: -13%; Chronic BCR inh: 0%; SW480 rereplic: -8%; IL1B secr inh: 0

Results for O=C(COC(=O)c1ccc([N+](=O)[O-])o1)NCc1ccccc1 ?
MCF10A rerep: 2%; DT40 TDP1 no CPT: -19%; DT40 TDP1 CPT: -17%; Chronic BCR inh: 2%; SW480 rereplic: 1%; IL1B secr inh: -12

How did CCn1c(=O)c(C(=O)Nc2ccccc2C)c(O)c2ccccc21 do in these assays?
MCF10A rerep: 16%; DT40 TDP1 no CPT: 23µM*; DT40 TDP1 CPT: inconclusive; Chronic BCR inh: inconclusive; SW480 rereplic: -9%; IL1B secr inh: 16

How did COc1ccc(C(=O)N2CCCN(C)CC2)cc1S(=O)(=O)N(C)Cc1ccccc1 do in these assays?
MCF10A rerep: 20%; DT40 TDP1 no CPT: 16%; DT40 TDP1 CPT: -1%; Chronic BCR inh: 3%; SW480 rereplic: -18%; IL1B secr inh: -17

How did CCCC1=Nc2cc(C(=O)NCCOC)ccc2Sc2ccccc21 do in these assays?
DT40 TDP1 no CPT: 0.58µM*; DT40 TDP1 CPT: inconclusive

How did CC1CN(S(=O)(=O)c2ccc(C(=O)Nc3nnc(-c4ccccn4)o3)cc2)CC(C)O1 (stereo unspecified) do in these assays?
MCF10A rerep: -3%; DT40 TDP1 no CPT: 0%; DT40 TDP1 CPT: -16%; Chronic BCR inh: -3%; SW480 rereplic: -10%; IL1B secr inh: 12

What do the screens show for `Nc1cccc2c(=O)c3ccccc3[nH]c12`?
MCF10A rerep: 1%; DT40 TDP1 no CPT: 8.2µM*; DT40 TDP1 CPT: 13µM*; Chronic BCR inh: 6%; SW480 rereplic: 4%; IL1B secr inh: -7

What do the screens show for `O=[N+]([O-])c1ccc(/C=N/N=C/c2ccc([N+](=O)[O-])o2)o1`?
MCF10A rerep: 2.6µM*; DT40 TDP1 no CPT: 0.73µM*; DT40 TDP1 CPT: 0.29µM*; Chronic BCR inh: inconclusive; SW480 rereplic: 1%; IL1B secr inh: -101*

How did CCOC(=O)C1CCN(C(=O)Cn2ncc3c([nH]c4ccccc43)c2=O)CC1 do in these assays?
MCF10A rerep: -2%; DT40 TDP1 no CPT: 1%; DT40 TDP1 CPT: -19%; Chronic BCR inh: -13%; SW480 rereplic: -2%; IL1B secr inh: 19

Results for CC(C)(C)c1ccc(OCCCCCCN2CCNCC2)cc1 ?
MCF10A rerep: 12%; DT40 TDP1 no CPT: 8.2µM*; DT40 TDP1 CPT: 18µM*; SW480 rereplic: inconclusive; IL1B secr inh: -80*

How did CCOC(=O)c1scc(-c2ccccc2)c1S(=O)(=O)N1CCN(c2ccc(Cl)cc2)CC1 do in these assays?
DT40 TDP1 no CPT: 13µM*; DT40 TDP1 CPT: inconclusive

What do the screens show for `O=c1cc(CCl)nc(Cc2c(Cl)cccc2Cl)[nH]1`?
MCF10A rerep: 18µM*; DT40 TDP1 no CPT: inconclusive; DT40 TDP1 CPT: inconclusive; SW480 rereplic: inconclusive; IL1B secr inh: -23
